This is an account of results in PubChem BioAssay (NCATS).

For assay [1] the following is noted: Ebola virus entry assay, green fluorescence channel.
For assay [2] the following is noted: Ebola virus entry assay, blue channel fluorescence.
For assay [3] the following is noted: Ebola virus entry assay, green fluorescence channel. The source holds these as a separate data set.
The conditions of assay [4]: Ebola virus entry assay, ratio channel readout.
The conditions of assay [5]: Ebola virus entry assay, blue channel fluorescence. The source holds these as a separate data set.
For assay [6] the following is noted: Ebola virus entry assay, ratio channel.
For assay [7] the following is noted: Ebola virus entry assay, green channel fluorescence.
For assay [8] the following is noted: Ebola virus entry assay, reporter ratio channel; AC50: Channel type: primary unless noted; outcome: Channel type: primary unless noted.
The conditions of assay [9]: Ebola virus entry assay, blue channel (ratio component).
For assay [10] the following is noted: Ebola virus entry reporter assay, green channel fluorescence. (In general: In a reporter assay the amount or activity of a reporter protein is the signal.)
The conditions of assay [11]: Ebola virus entry cell assay, ratio channel.
Assay [12] can be described thus: Immunotoxin (SS1P) sensitization/mitigation study. Vehicle arm (DMEM) (AID 1159513). Further: potency means the concentration at half of the fitted maximal effect. Conditions: cell viability with vehicle (DMEM); series mostly up to 46.1 µM.
Assay [13] in a line: qHTS profiling of the MIPE4 collection as inhibitors of Plasmodium falciparum (3D7) proliferation (AID 743344).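 Further: scaled between DMSO vehicle wells and 0.29 µM artemisinin as full inhibition.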 The following applies: P. falciparum 3D7 in erythrocytes, SYBR Green DNA fluorescence, 72 h; at 28.5 µM (top of the series) unless noted. In a few lines: (§1)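 Parasite DNA was quantified by SYBR Green I fluorescence (ex 485, em 535 nm) after overnight lysis in saponin/Triton buffer at room temperature. Cultures at 0.3% parasitemia and 2.5% hematocrit were first exposed to compound for 72 h at 37 C; signals were normalised to artemisinin (0.29 uM) and vehicle wells.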
(In general: Quantitative high-throughput screening tests each substance at several concentrations.)

Assay [14] in a line: qHTS profiling of the MIPE4 collection as inhibitors of Plasmodium falciparum (DD2) proliferation (AID 743345). The following applies: P. falciparum Dd2 in erythrocytes, SYBR Green DNA, 72 h; at 28.5 µM (top of the series) unless noted. In a few lines:
as §1

Assay [15] is described as follows: qHTS profiling of the MIPE4 collection as inhibitors of Plasmodium falciparum (DD2) proliferation (Rep 2) (AID 743346). Conditions: P. falciparum Dd2 in erythrocytes, SYBR Green DNA, 72 h; at 28.5 µM (top of the series) unless noted. In a few lines:
as §1

The conditions of assay [16]: Ebola virus entry assay, blue channel fluorescence. The source holds these as a separate data set.
A short description of assay [17]: Immunotoxin (HA22) sensitization/mitigation study. Vehicle arm (PBS) (AID 1159510). Further: potency means the concentration at half of the fitted maximal effect. The following applies: cancer cells viability with PBS vehicle (HA22 study); series mostly up to 46.1 µM.

Structures are written as SMILES. For part of these data: Potency and affinity values are given separately. The source made the active and inactive calls.
Wherever efficacy is given: 0% is about no effect.

What is called AC50 is the concentration giving half of the maximal activity seen. For `CCC(C)(C)C(=O)O[C@H]1C[C@@H](C)C=C2C=C[C@H](C)[C@H](CC[C@@H]3C[C@@H](O)CC(=O)O3)[C@H]21`, in [1], the efficacy is 37.4% (inactive). Moreover, the molecule was called inactive in [2], in assay [3], in [4], in [5], in assay [7] and in assay [9]. The result in assay [10] and in assay [11] was inactive. In addition, the AC50 in assay [6] and in assay [8] was 7.08 µM (active) each time. The Potency in assay [12] was 7.1 µM (active).

On to `Clc1ccc(C(c2ccccc2Cl)C(Cl)Cl)cc1` (stereo unspecified), for which the efficacy in assay [1] is -31.8% (inactive). Also, the call in assay [2], in assay [3], in assay [4], in [7] and in [11] was inactive. For the same molecule, the AC50 in assay [5] is 31.6 µM (active); in assay [6], 22.4 µM (active); in [8], 22.4 µM (active).

With `CNC1(C)C2CCC(C2)C1(C)C` (stereo unspecified), the efficacy in assay [1] was 20.8% (inactive). Besides, the molecule was classed as inactive in [2], in [3], in assay [4], in [6], in assay [7] and in assay [10]. The outcome in [11] was inactive. The figures for the AC50 in assay [5] and in [8] were 39.8 µM (active) and 35.5 µM (active), respectively.

`CCOC(=O)C1(c2ccccc2)CCN(CCC(C#N)(c2ccccc2)c2ccccc2)CC1`: in assay [1], the efficacy is -34.7% (inactive). For the same molecule, the outcome in [2], in [3], in assay [4], in assay [7] and in assay [10] was inactive. Moreover, the AC50 in [5] was 14.1 µM (active); in assay [6] it was 10 µM (active); in assay [8] it was 10 µM (active); in assay [11], 14.1 µM (active).

Consider `CCOC(=O)C1=C(C)NC(C)=C(C(=O)OC)C1c1cccc(Cl)c1Cl` (stereo unspecified), for which the efficacy in assay [1] is 20.7% (inactive). Further, the molecule was called inactive in assay [2], in assay [3], in [4], in assay [5], in assay [6] and in [7]. The result in [8], in [9] and in assay [11] was inactive.

As to `Cc1ccc(S(=O)(=O)NC(=O)NN2CC3CCCC3C2)cc1` (stereo unspecified), the efficacy in assay [1] is -32.1% (inactive). Moreover, the call in [2], in [3], in [4], in assay [5], in [6] and in assay [7] was inactive. Besides, the outcome in assay [8], in assay [9], in assay [10] and in assay [11] was inactive.

With `CN(C)CCOC(C)(c1ccccc1)c1ccccn1` (stereo unspecified), the efficacy in assay [1] is 20.1% (inactive). Besides, the call in assay [2], in assay [3], in [4], in [7] and in assay [11] was inactive. The AC50 was 15.8 µM (active) in assay [5], 14.1 µM (active) in assay [6] and 14.1 µM (active) in assay [8].

For the molecule `Oc1ccc(C2CNCCc3c2cc(O)c(O)c3Cl)cc1` (stereo unspecified), the efficacy in assay [1] was 16.5% (inactive). For the same molecule, the result in [2], in [3], in assay [4], in assay [5], in assay [6] and in assay [7] was inactive. The outcome in assay [8], in [10] and in assay [11] was inactive.

Molecule `CCn1cc(C(=O)O)c(=O)c2cc(F)c(N3CCNCC3)cc21` displayed a parasite growth, % of DMSO control in assay [13] of 48%. The molecule further showed a parasite growth remaining, % of DMSO control (lower = more inhibition) in [14] of 60.2%. The molecule further displayed a parasite growth, % of control (lower = inhibition) in assay [15] of 42.3%. The efficacy in assay [1] was -31.6% (inactive). Moreover, the call in assay [2], in [3], in assay [4], in assay [5], in assay [6] and in [7] was inactive. For the same molecule, the result in [16], in [8], in [10] and in assay [11] was inactive.

`CCC(C)n1ncn(-c2ccc(N3CCN(c4ccc(OC[C@H]5CO[C@](Cn6cncn6)(c6ccc(Cl)cc6Cl)O5)cc4)CC3)cc2)c1=O` (stereo partly specified): the efficacy in [1] is 13.1% (inactive). The concentration at half-maximal activity (AC50) in [2] is 5.01 µM (active); in assay [4], 2 µM (active); in [11], 2 µM (active). Also, the call in assay [3], in [5], in [6], in assay [7], in assay [8] and in [9] was inactive. In addition, the Potency was 0.743 µM (active) in assay [17] and 16.6 µM (active) in [12].

As for `Cc1cn([C@H]2C[C@H](N=[N+]=[N-])[C@@H](CO)O2)c(=O)[nH]c1=O`, the efficacy in assay [1] was 17% (inactive). The molecule was classed as inactive in [2], in assay [3], in assay [4], in [5], in assay [6] and in assay [7]. In addition, the outcome in assay [8], in [9] and in assay [11] was inactive.

Turning to `NC1[C@H]2CN(c3nc4c(cc3F)c(=O)c(C(=O)O)cn4-c3ccc(F)cc3F)C[C@@H]12` (stereo partly specified), the efficacy in assay [1] is -13.1% (inactive). For the same molecule, the molecule was classed as inactive in assay [2], in assay [3], in assay [4], in [5], in assay [6] and in assay [7]. For the same molecule, the call in assay [16], in assay [8], in [10] and in assay [11] was inactive.

`Nc1cccc2c1CN(C1CCC(=O)NC1=O)C2=O` (stereo unspecified): the efficacy in [1] was 15.2% (inactive). Further, the call in assay [2], in assay [3], in assay [4], in assay [5], in [6] and in assay [7] was inactive. Also, the result in assay [8], in assay [9], in assay [10] and in assay [11] was inactive. Moreover, the Potency result in assay [17] and in [12] was “inactive” throughout.

For the molecule `Nc1nc(N)c2nc(-c3ccccc3)c(N)nc2n1`, the efficacy in [1] was 17.5% (inactive). Further, the result in [2], in assay [3], in [4], in assay [5], in assay [6] and in [7] was inactive. Further, the result in assay [8], in assay [10] and in assay [11] was inactive.

In the case of `CNC(=O)c1cc(Oc2ccc(NC(=O)Nc3ccc(Cl)c(C(F)(F)F)c3)cc2)ccn1`, the efficacy in assay [1] was 20.4% (inactive). Further, the outcome in assay [2], in [3], in [4], in assay [6], in assay [7] and in [10] was inactive. Moreover, the outcome in [11] was inactive. For the same molecule, the AC50 was 39.8 µM (active) in assay [5] and 35.5 µM (active) in [8]. Besides, the results for the Potency in [17] and in assay [12] were 14.8 µM (active) and 20.9 µM (active), respectively.

For `CCc1nc(N)nc(N)c1-c1ccc(Cl)cc1`, the efficacy in [1] is 26.9% (inactive). For the same molecule, the result in assay [2], in [3], in assay [4], in assay [6], in assay [7] and in [16] was inactive. The result in assay [11] was inactive. Moreover, the AC50 in [5] and in assay [8] was 39.8 µM (active) throughout.

`CCC1=C[C@@H]2CN(C1)Cc1c([nH]c3ccccc13)[C@@](C(=O)OC)(c1cc3c(cc1OC)N(C)[C@H]1[C@@](O)(C(=O)OC)[C@H](OC(C)=O)[C@]4(CC)C=CCN5CC[C@]31[C@@H]54)C2`: in assay [1], the efficacy is -100% (inactive). Also, the AC50 is 0.112 µM (active) in [2], 7.94 µM (active) in [5], 2.51 µM (active) in assay [6] and 0.282 µM (active) in assay [11]. The call in [3], in assay [4], in assay [7] and in assay [9] was inactive. Moreover, the outcome in [8] was “inactive [Channel type: confirmation]”.

As to `Nc1nc(F)nc2c1ncn2[C@@H]1O[C@H](CO)[C@@H](O)[C@@H]1O`, the parasite growth, % of DMSO control in assay [13] was determined as 31%. Further, the efficacy in assay [1] was 16.7% (inactive). Moreover, the outcome in [2], in assay [3], in [4], in [5], in assay [6] and in [7] was inactive. In addition, the molecule was classed as inactive in [16], in assay [8], in [9] and in assay [11].

On to `Nc1ccc(O)c(C(=O)O)c1`, for which the efficacy in assay [1] was 18.3% (inactive). Further, the molecule was classed as inactive in assay [2], in [3], in [4], in [6], in [7] and in [16]. Moreover, the call in [10] and in [11] was inactive. In addition, the results for the AC50 in assay [5] and in [8] were 28.2 µM (active) and 31.6 µM (active), respectively.

For `C[C@](N)(Cc1ccc(O)c(O)c1)C(=O)O`, the efficacy in assay [1] was 20.7% (inactive). In addition, the call in [2], in [3], in assay [4], in [7], in assay [16] and in assay [11] was inactive. Besides, the AC50 in assay [5] was 15.8 µM (active); in assay [6] it was 22.4 µM (active); in assay [8], 22.4 µM (active).
